Source: PubChem (National Center for Advancing Translational Sciences (NCATS))
This is one part of a sample in which hits are shown more often than they occur.
Pf Dd2 growth = Plasmodium falciparum Dd2 growth inhibition. P. falciparum Dd2 growth, SYBR Green, 72 h. Potency, µM (titrated, usually from 28.9 µM), without a hit: top-dose activity, negative = inhibition, hits mostly inhibitors. hit rate 4.3% among 120,000. AID 1347417; active = well fitted inhibition curve with a large enough effect;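 note: plate controls were DMSO vehicle for no effect and reference drug for full effect; nearly all actives have a fitted effect of over 65% in size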
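Infected erythrocytes (Dd2, 0.3% parasitemia, 2.5% hematocrit final) are added to compound in RPMI-1640/Albumax II medium, grown 72 h at 37C in low oxygen, then lysed with saponin/Triton-X containing SYBR Green and read by fluorescence.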
Starred values were filed as active, the others as inactive; i = inactive; [ ] = remark or other dose. Potency is the fitted concentration of half-maximal effect.

SMILES	Pf Dd2 growth
COc1ccc(C2CC(=O)N(Cc3ccc(F)cc3)c3ccccc3S2)cc1 (configuration not stated)	i
CCn1nc(-c2cccc(-c3ccnn3C)c2)nc1N(C)C	-15%
Cc1noc(C)c1CC(=O)N1CCCC2(C1)Nc1cccnc1NC2=NC1CCCC1 (configuration not stated)	69%[5.79 µM]
Cc1cnn(CCCNC(=O)C2CC(=O)N(C(C)(C)C)C2)c1 (configuration not stated)	-17%
O=C1c2c(nc(CNc3ccc(F)cc3)n2Cc2ccccc2)NCCN1CC1CC1	-17%[44.1 µM]
COc1ccc(C(=O)N2CCC3(CC2)CC(N(C2CC2)S(C)(=O)=O)CCO3)cc1 (configuration not stated)	i
COc1ccccc1C(=O)Nc1cccc(-c2nnc3n2CCCC3)c1	4.5µM*
CCOC(=O)C1CCN(C(=O)c2ccc3c(c2)sc2nc(-c4ccc(OCC)cc4)cn23)CC1	8.9µM*
CCC1Oc2ccc(NC(=O)c3ccc4c(c3)OCO4)cc2CN(Cc2ccc(F)cc2)C1=O (configuration not stated)	i
COc1ccc(-c2noc([C@@H]3C[C@H](NCc4ccc(N(C)C)cc4)CN3C)n2)cc1	13µM*
COc1cccc(NC(=O)Cn2ccn3nc4c(c3c2=O)CCCCC4)c1	i
CC1CCN(c2ccc(CNC(=O)C(C)C3CCOCC3)cc2)CC1 (configuration not stated)	-2%
CCN(Cc1ccncc1)C(=O)c1ccc2c(c1)C(O)CCCCCN2CCOC (configuration not stated)	-2%
CN(Cc1ccccc1)C(=O)C[C@@H]1CCNC[C@@H]1Cc1cc(CSc2ccccc2)on1	10µM*
O=C(Cc1c[nH]c2ncc(-c3ccccc3)cc12)Nc1ccc(C(F)(F)F)cc1	-17%[44.1 µM]
Cc1ccc(Cl)cc1N1CCN(C(=O)c2ccc3c(c2)N(Cc2ccc(F)cc2)CCS3)CC1	7.9µM*
Cn1cnc2cc(-c3ccc(F)cc3)cc(C(=O)NCCCn3ccnc3)c21	-3%[44.1 µM]
CCOc1ccc(NC(=O)Cn2cc(C(=O)c3ccco3)c3ccccc32)cc1	-24%
Cc1nc(C)c(C(=O)N2CCC(N3CC4CC(C3)[C@H]3CCCC(=O)N3C4)CC2)s1 (some centres not stated)	-4%
CCc1cc(N2CCC3(CCCN(C)C3=O)C2)nc(N2CCCC2)n1 (configuration not stated)	-29%
C[C@@H]1C(=O)O[C@H]2[C@H]1CC[C@@]1(C)Cc3sc(NS(=O)(=O)c4ccc(F)c(Cl)c4)nc3[C@@H](C)[C@H]21	-13%
O=C(Cn1nc2c(cc1=O)CCCC2)Nc1ccc(Cn2cncn2)cc1	-7%
Cc1ccc(NC(=O)CN2C(=O)CC(c3ccc(F)cc3)=Nc3ccccc32)cc1F	-28%
CCCC(=O)N1Cc2ccccc2CC2(CCN(CC)C2)C1 (configuration not stated)	-13%[44.1 µM]
CC(=O)NCCC(=O)N1Cc2ccccc2CC2(CCN(CC3CCNC3)C2)C1 (configuration not stated)	-12%
SMILES	Pf Dd2 growth
Cc1cc(C(=O)N2CCC3(CCC(=O)N(CCCn4ccnc4)C3)CC2)c(C)o1	6%
CN1CC2(CCCN(CC3CC3)C2)c2cc(C(=O)NCCc3ccccc3)ccc21 (configuration not stated)	3.2µM*
CCN1CCN(c2nc3c(s2)CN(C(=O)CCC(C)C)CC3)CC1	i
O=C1CC2CCCC(C1)N2C(=O)C1CC1	8%[44.1 µM]
COc1ccc2[nH]c3c(c2c1)CCN(C)C31CCN(C(=O)c2ccccn2)CC1	-4%
CCOC(=O)c1cnc2c(C)c(Cl)ccc2c1NCCc1ccc(OC)c(OC)c1	i
COCC1CN(C(=O)C2(c3ccc(OC)cc3)CC2)CC12CCOCC2 (configuration not stated)	-9%
COCCCNC(=O)C1Cn2cccc2C(=O)N1Cc1ccccc1 (configuration not stated)	21%
CCOC(=O)C1=C(C)N=C2SC=C(CC(=O)Nc3cccc(OC)c3)N2C1c1cccc(OC)c1 (configuration not stated)	11µM*
CCn1c(C)cc(C)c(C(=O)NCC2CCOc3ccccc3C2)c1=O (configuration not stated)	-3%
CCc1ccc(CSc2nc(-c3ccccc3OC)nc3c2Cc2c(CO)cnc(C)c2O3)cc1	3.2µM*
CC(=O)c1cccc(NC(=O)Cn2c(N3CCc4ccccc4C3)nc(C)cc2=O)c1	-13%
Cc1c(C)n(Cc2ccc(F)cc2)c2ccc(C(=O)NCc3ccco3)cc12	3.5µM*
COc1ccc(-c2noc(-c3nc(C)no3)n2)c(OC)c1	i
COCCOc1ccc(C(=O)N[C@@H]2CN(C(=O)NC(C)C)CCC[C@H]2O)cc1	i
CN1CCC(Cn2ccc3c(N4CCOCC4)nc(-c4cccc(C(N)=O)c4)cc32)CC1	-1%[44.1 µM]
COCc1noc(CC2CCOC3(CCN(C(=O)c4cccc5[nH]ccc45)CC3)C2)n1 (configuration not stated)	-17%
O=C1OCC2(CCN(Cc3ccccc3O)C2)N1Cc1ccccc1 (configuration not stated)	10µM*
Cc1ccc(C2=NC3(CCN(C(=O)Cc4ccc(F)cc4)CC3)ON2)cc1	-13%
Cc1ccc2c(c1)N(C(=O)N1CCC(C(=O)NCCc3ccc(Cl)cc3)CC1)CC(C)O2 (configuration not stated)	8.9µM*
Cc1nc2c(c(-c3ccc(O)cc3)n1)CN(Cc1cncs1)CC2	-7%[44.1 µM]
Cc1cc(CN(C)Cc2cn(-c3cccc(F)c3)nc2-c2ccc(C)o2)n[nH]1	-2%
O=C(Nc1ccc([C@@H](O)[C@H]2COCC(=O)N2Cc2ccncc2)cc1)C1CCC1	4%[44.1 µM]
Cc1cccc(Nc2nc(Nc3cccc(C)c3)nc(N3CCOCC3)n2)c1	11µM*
CCCCCC(=O)Nc1nc2c(s1)C[C@@H]1[C@](C)(CO)[C@H](O)CC[C@@]1(C)[C@@H]2CC(=O)N[C@@H](CO)CC(C)C	i
SMILES	Pf Dd2 growth
COc1ccc(NC(=O)Cn2c(N3CCC(C)CC3)nc(C)cc2=O)cc1	-21%
C[C@@H]1CN(C(=O)c2ccco2)C[C@H]1c1nc(-c2ccccc2)no1	-9%
Clc1cc(NCC2CCCCCC2)n2nccc2n1	-14%[44.1 µM]
CCc1cc(N2CCC(NCCc3cccc(Cl)c3)CC2)nc(C)n1	11µM*
CNC(=O)[C@@H]1C[C@H](Oc2cccnc2)CN1C(=O)CC(C)C	-5%
CCCn1cc(-c2ccncc2)cc1C(=O)NCc1ccc(C)o1	-1%
COC1C(=O)N(c2cccc(F)c2)C12CCN(C(=O)c1cccc(C#N)c1)CC2 (configuration not stated)	-9%
O=C1CCN(S(=O)(=O)c2ccccc2)CCCC(CO)CCN1 (configuration not stated)	i
CN(c1cc(=O)c2ccnc(Nc3ccc(F)c(Cl)c3)c2o1)C1CCOCC1	-16%[44.1 µM]
Cc1c(CN(C)c2cc(C3CC(O)C3)nc(N)n2)[nH]c2ccccc12 (configuration not stated)	-16%
Cc1noc(C)c1C(=O)N[C@H]1[C@H](O)[C@H](O)C[C@@H]1c1ccccc1	12%[44.1 µM]
CC(C)(C)NC(=O)Cc1cccn1-c1cccc(Cl)c1	-4%
Cc1ccnc(C(NC(=O)CCc2cc3n(n2)CCCNC3)C2CC2)c1 (configuration not stated)	-5%
O=C1CO[C@H]2CCN(Cc3ccncc3)CC[C@@H]2N1Cc1ccccc1	i
O=C(c1cc(=O)[nH]c(=O)[nH]1)N1CCc2[nH]nc(-c3ccc(F)c(F)c3)c2C1	-9%
CC(C)CC(=O)N1CCC2(CC1)N(C)C(=O)CS2(=O)=O	7%
COc1cccc(C(=O)NCc2nnc3ccc(-c4ccc(C)cc4)nn23)c1OC	i
Cc1cccc2oc(CNC(=O)[C@H]3CCC[C@H](O)C3)nc12	-12%
